Test results taken from paper PMC12136788.
Numbering of substitutions follows the chain as printed. The full ranking holds about 24,000 sequences; the median of “enrichment r” is about 0.99, and the highest 2% start at about 3.7. Many of the other results were omitted from the sample, so the highest values are more common in it than they were.

T1: UNK ZnF1-3 (human, UniProt Q9C0B0 31-174)
T1 sequence: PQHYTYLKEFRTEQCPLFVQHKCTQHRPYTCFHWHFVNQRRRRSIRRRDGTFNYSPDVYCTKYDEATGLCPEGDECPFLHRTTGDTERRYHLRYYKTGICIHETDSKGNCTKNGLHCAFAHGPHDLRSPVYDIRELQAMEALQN

B1: chr2:9725471:9725472:-_ENSG00000134308_ENST00000238081|hu_hu|FALSE|FALSE (ssRNA)
RNA: GGGAGUUCUACAGUCCGACGAUCUGCCGCAUCACAUUCUUCUCCUGCACUGUCUGAUGUCCAAAGUGUUAGGUUGUCUCUAAGCAACUGCAUGAUGAGGGUGCUGUCUUUGUAUGAGUCUUCAUUCAGUGUAUCAAGUUCAGCCAACAGAGGAUUGAGCAUCA
B2: 27821128_27827609_1759_CDS_ENSMUSG00000022263_ENSMUST00000090247|mouse|control|control (ssRNA)
RNA: GGGAGUUCUACAGUCCGACGAUCGCCCUGGUGAUGAUGAAUGGCGUCUUCCAGGUCCUGCAGCUCCGAGGGAAGGUCUACUUCACCACAGGCCUUACACCACGAGUCCACGUUGCUCAUGUACUUCUCAGCCUUCUGGUGAAACAACAGAGGAUUGAGCAUCA
B3: chr8:21961785:21961786:+_ENSG00000158863_ENST00000289921|hu_hu|FALSE|FALSE (ssRNA)
RNA: GGGAGUUCUACAGUCCGACGAUCGCACUGAGGAGAGGGGAGGGUCUGUGACUCCCAAACCCUCGAAUAUUUUAUGAAUCUAAGAGUCCAGACGCAGUUCAUCCACGGAGAUCUGCGCCCCGUCCACACCAACACCCACGUUUGCAACAGAGGAUUGAGCAUCA
B4: chr2:216981417:216981418:+_ENSG00000079246_ENST00000392132|hu_hu|hu_hu_hu_mus_True|8_48 (ssRNA)
RNA: GGGAGUUCUACAGUCCGACGAUCCUGAUACUGGUCCUUGCCAGCAAGGGCAUUAUCAGUGCCAUCUGUGCCAUAGAGGACUAACGCAAUCUCAUCCUUGCUCUCCGAAAAUACCUGUCGUUGGACAAACAUGGUUAUCACUUUCAACAGAGGAUUGAGCAUCA
B5: chr7:65705844:65705845:+_ENSG00000169902_ENST00000304842|hu_mus|hu_hu_hu_mus_False|18_108 (ssRNA)
RNA: GGGAGUUCUACAGUCCGACGAUCAAAAGGAUCUUUAUUACAUAAAUAAGGUGCCGGCUCCCCAUGUUUAACAAUGACCUCCAGAAGGAAGGCUUGCAUGGCAGAAUCUAGCACUUCAUCAGUAACACCCGCCUCAUCCAAGCGCAACAGAGGAUUGAGCAUCA
B6: chr18:43795804:43795805:+_ENSG00000152242_ENST00000321319|hu_hu|FALSE|FALSE (ssRNA)
RNA: GGGAGUUCUACAGUCCGACGAUCCUCCUCCAUCUUCAUUUCAGAAUUUCAAGUUAAAUCAUGGAGUAGAGUCUAGGAAAUGAUAUCAAAGAUGCAACAGGAAAGCAACCUGCGCUCCGCGGCGACUCCGUGCCUUCUCGCUCGCAACAGAGGAUUGAGCAUCA
B7: chr11:100882373:100882374:+_ENSMUSG00000019302_ENSMUST00000044721|mus_mus|mus_mus_mus_hu_True|38_108 (ssRNA)
RNA: GGGAGUUCUACAGUCCGACGAUCUUCCUGGUUAGUGUUGAUUUCCUUCAGUUCAUUUUCAAUCUUCUCAAAAUUGGCCUCUAAGUCAAUCAUGUCCCGAGGGAAGGGAACCUCUGGGUUUUCACCGGUGUCCAUAAUCGGAAUCAACAGAGGAUUGAGCAUCA
B8: chr2:49628383:49628384:+_ENSMUSG00000026764_ENSMUST00000028102|mus_mus|FALSE|FALSE (ssRNA)
RNA: GGGAGUUCUACAGUCCGACGAUCUUGGUACUGACGGGGUUUGCAGACUUGCCCUGCAAAGGACCCCUCCAUCAGACUCCAAUAGCAGCCAACAGUGGCAACAACAUGAAACAAAGUGAACACAGGUAAACACAAAAUCAUCUUCAACAGAGGAUUGAGCAUCA
B9: 104520116_104520236_3471_3pUTR_ENSMUSG00000027175_ENSMUST00000111118|mouse|control|control (ssRNA)
RNA: GGGAGUUCUACAGUCCGACGAUCAAGUUAAAAUUCCAGCCUAUGUGAAAAGAGAUACAAUUUAACACAGGUGACAGGACGCUCUGCUGUUAGUUUCCCUACAUCAAAGACUAUUCCAGUACAAUGAACAGGAGGGUUUGGAAGCAACAGAGGAUUGAGCAUCA
B10: chr9:122046315:122046316:+_ENSMUSG00000038145_ENSMUST00000120173|mus_hu|FALSE|FALSE (ssRNA)
RNA: GGGAGUUCUACAGUCCGACGAUCUAGUUUGGUCUGGGUGUCAAUAACUUCAUAAAGGCGGACGAUGUUAGGAUGCUGCACUAGUUUCAUGCAUCUCACUUCCUGGAAAAGAUGACCAGUAGCUAGAGUGUCCAGUUUUGUCUUCAACAGAGGAUUGAGCAUCA
B11: chr18:33597908:33597909:-_ENSMUSG00000042834_ENSMUST00000171533|mus_hu|FALSE|FALSE (ssRNA)
RNA: GGGAGUUCUACAGUCCGACGAUCCAUCAAAAGAGUACAUGGAUAAAAUAUAGAGAUAUACAGACAAUUGAUGAACAUAAACUACUAGGUUUGUUACAUCUAAAUGAAAAAAAAGGUGGGGGGGGGACUCUCAGCCUCUGCAAGCAACAGAGGAUUGAGCAUCA
B12: chr1:46159212:46159213:+_ENSG00000159596_ENST00000372025|hu_mus|hu_hu_hu_mus_True|28_108 (ssRNA)
RNA: GGGAGUUCUACAGUCCGACGAUCUCUGAUCCCACCCAAGAAAGCUAGGAAACCGGCUCCAUAAGCCAUCUGAGUGAAAGCUAGGACGGGGAUAUAAGACUUUGUUAUCAGCAUGACAAGUGGGGGAGCAGUAAAGGGGAUUAACAACAGAGGAUUGAGCAUCA
B13: chr18:33597908:33597909:-_ENSMUSG00000042834_ENSMUST00000171533|mus_hu|motif|central (ssRNA)
RNA: B11 RNA with U82G, A83G, U85G, A86G
B14: chr1:46159212:46159213:+_ENSG00000159596_ENST00000372025|hu_mus|hu_hu_hu_mus_True|28_58 (ssRNA)
RNA: B12 RNA with A33U, G83A, G84U, C86U
B15: chr1:46159212:46159213:+_ENSG00000159596_ENST00000372025|hu_mus|hu_hu_hu_mus_True|1_28 (ssRNA)
RNA: B12 RNA with A33U, A143G
B16: chr1:46159212:46159213:+_ENSG00000159596_ENST00000372025|hu_mus|hu_hu_hu_mus_True|28_48 (ssRNA)
RNA: B12 RNA with A33U, G90A
B17: chr12:51141157:51141158:+_ENSG00000066084_ENST00000301180|hu_mus|FALSE|FALSE (ssRNA)
RNA: GGGAGUUCUACAGUCCGACGAUCUCAAAGAAAAGCAACAGAAAAUAAAAAAAAAAAAAGAAGUAGUCAUUACCAGAAGGAGGAAAAGACUAGAAGCCUGGGCAAGGCAUGAAGGUGUCUGCUGCAAUUUCAGUACUCGGGACACAACAGAGGAUUGAGCAUCA
B18: chr19:16212804:16212805:+_ENSG00000167460_ENST00000300933|hu_mus|hu_hu_hu_mus_False|88_108 (ssRNA)
RNA: GGGAGUUCUACAGUCCGACGAUCAACAAAUAUGCAAUGAAGGAAAGCAUCAAGGAUGAACAGCAUUAAAGCUCAGUCAGAAGGCACAUGGGCAACAAUGAUCACCCCAGCAUUCUCGCUUGGAAUGCUUAAAGACAAUCUGUUCAACAGAGGAUUGAGCAUCA
B19: chr16:94664806:94664807:+_ENSMUSG00000040785_ENSMUST00000117648|mus_mus|FALSE|FALSE (ssRNA)
RNA: GGGAGUUCUACAGUCCGACGAUCAUUAGGACUCUCAAAGUAUGCAGCGGCAUUUUCAUCUGCUCUGUUGCUGGCUACAAAAGAUGGCACCACUGGCAUGGAUCUUUGCAUUGGAUACUCAGAAGAAAUGUUGGCCAAAGGUGUCAACAGAGGAUUGAGCAUCA
B20: 15109990_15111016_889_CDS_ENSG00000179889_ENST00000396410|human|control|control (ssRNA)
RNA: GGGAGUUCUACAGUCCGACGAUCUGAGGAGACAUAACCCAGAGCCAAUGUUGCCAGAUUCACACCCUCCACAUGAAGCCAUAUGCCAUACUGCUCACAGAGUUCUUUCAAUCUCCCAAUCUUGUCUGUGUGUCCUACUGCUGCCAACAGAGGAUUGAGCAUCA
B21: 17503471_17513584_185_CDS_ENSG00000151552_ENST00000428702|human|control|control (ssRNA)
RNA: GGGAGUUCUACAGUCCGACGAUCCUUAAAGAGAGACUUGGAUUUGGCAUUGCCCCCGGCCCAUCCUCCAGCAACGCAAAGAAUUGCAUCCACCUUCUCUUCACCCAAGAGCUUUCCAACCUCAGCAGUCACCCAGUUGCGGGCCAACAGAGGAUUGAGCAUCA
B22: chr10:33190432:33190433:-_ENSG00000150093_ENST00000302278|hu_mus|hu_hu_hu_mus_True|1_98 (ssRNA)
RNA: GGGAGUUCUACAGUCCGACGAUCUACAUUUUCCAAACCUGCACAUGAAUAAAACCCUGGCCACAGAGCCCCAAAACUACCCUACUGUGACUAAGAUGCUGCUGCUGUGAGCUUGGUGUUGCAAAAUCCGCCUGAGUCAGUACUCAACAGAGGAUUGAGCAUCA

Biological target: T1, UNK ZnF1-3
Test: nsRBNS (natural sequence RNA bind-n-seq); RBNS binding buffer (assumed for nsRBNS): 25 mM Tris pH 7.5, 150 mM KCl, 3 mM MgCl2, 0.01% Triton X-100, 500 ug/ml BSA, 20 U/ml SUPERase-In, 4 C; UNK is unkempt and MSI1 is Musashi-1; names of the RNAs are library labels; protein concentration not given here; high values mean tight binding

Binder | binding signal
B1 | 0.929 enrichment R
B2 | 0.482 enrichment R
B3 | 1.03 enrichment R
B4 | 0.64 enrichment R
B5 | 0.624 enrichment R
B6 | 0.921 enrichment R
B7 | 0.664 enrichment R
B8 | 0.994 enrichment R
B9 | 1.5 enrichment R
B10 | 0.873 enrichment R
B11 | 13.4 enrichment R
B12 | 1.36 enrichment R
B13 | 6.29 enrichment R
B14 | 1.32 enrichment R
B15 | 3.95 enrichment R
B16 | 1.5 enrichment R
B17 | 4.07 enrichment R
B18 | 1.33 enrichment R
B19 | 1.22 enrichment R
B20 | 1.36 enrichment R
B21 | 1.33 enrichment R
B22 | 1.13 enrichment R
